Experimental findings from PubChem BioAssay (EPA / NIEHS) are described below.

“And” between values parts separate entries of the source, which are not always exact repeats. Equal values may be shown once. Results filed as inconclusive are left out. The source made the active and inactive calls. Rule for the calls, unless noted: active = hit-call score of the fitted dose curve at least 0.9, where 1 is the maximum; inconclusive = response in the unintended direction; inactive = score below 0.9.

Experiment [1] can be described thus: CCTE_Padilla_ZF_144hpf_TERATOSCORE: (Legacy) CCTE's 144 Hour Post-fertilization zebrafish Assay Teratoscore, Padilla Lab (AID 2283679; active = hit-call score of the fitted dose curve at least 0.9, where 1 is the maximum; inactive = score below 0.9;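 note: zebrafish embryos with chorions exposed by immersion from 6-8 hpf to 5 dpf with daily renewal; teratogenicity score from eye scoring of death hatching and malformations at 144 hpf; higher score means more developmental defects relative to DMSO baseline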). A digest of the protocol: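 Larvae scored by eye at 144 hpf for death, hatching and malformations after a day in clean Hanks'. Before that, daily-renewed exposure at 80 uM (0.4% DMSO, 26C) from roughly 6-8 hpf through 5 dpf, 4 embryos per chemical.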

Experiment [2] can be described thus: ACEA_ER_AUC_viability: ACEA Biosciences xCELLigence Real-Time Cell Analysis on Estrogen Receptor Agonism for Viability (AID 2283782).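 Note: hit means loss of impedance signal meaning reduced cell growth or viability.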 A digest of the protocol: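 Read-out: real-time electrical impedance (RT-CES) area under curve, loss of signal taken as reduced viability, normalized to DMSO baseline. T-47D cells, charcoal-stripped serum medium, compounds up to 100 uM final, continuous exposure, 80 h.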

Experiment [3] addresses Thyroid hormone receptor alpha (Rattus norvegicus) + Thyroid hormone receptor beta (Rattus norvegicus) (UniProt P18113+P63059). Briefly: TOX21_TR_LUC_GH3_Antagonist_Followup: Tox21 GH3 Thyroid Hormone Receptor Antagonism Luciferase Follow-Up Assay (AID 2283942). A digest of the protocol: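 Luminescence read-out (ONE-Glo, 30 min at room temperature) in GH3 reporter cells challenged with 1.0 nM T3 final. Compounds ran at 92 uM to 5nM over 15 concentrations for 24 h; DMSO served as negative control and baseline.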

A further experiment addresses THRA (gene 7067) (UniProt P10827). Briefly: TOX21_TRA_COA_Antagonist_Followup_ratio: Tox21 Thyroid Hormone Receptor alpha Antagonism through Coactivator Recruitment Follow-Up Assay, Ratio (AID 2283953). A digest of the protocol: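 We measured antagonism of T3-type coactivator recruitment using a TR-FRET ratio (emission 520 and 495 nm) between a Tb-labelled anti-GST antibody on TRα LBD (2.5 nM) and SRC-2 peptide (200 nM). Activity was scaled between DMSO and T3 wells.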

A further experiment addresses THRB (gene 7068) (UniProt P10828). Briefly: TOX21_TRB_BLA_Antagonist_Followup_ratio: Tox21 Thyroid Hormone Receptor beta Antagonism Beta-lactamase (BLA) Follow-Up Assay, Ratio (AID 2283958). A digest of the protocol:
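Using charcoal-stripped 2% FBS medium, human TRβ-LBD/GAL4 reporter HEK293T cells received test compounds for 18 h. The endpoint is the cleaved-to-uncleaved substrate ratio (460/530 nm).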

A short description of experiment [4]: TOX21_TRB_BLA_Antagonist_Followup_viability: Viability Assessment in the Tox21 Thyroid Hormone Receptor beta Antagonism Beta-lactamase (BLA) Follow-Up Assay (AID 2283961). A digest of the protocol:
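In the same wells as the reporter read, cell health was gauged by CellTiter-Glo ATP luminescence, with signal loss indicating reduced viability. Cells had been exposed to test compounds for 18 h.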

Experiment [5] has as its target Retinoic acid receptor RXR-alpha (Homo sapiens) (UniProt P19793). Nature of the experiment: TOX21_TR_RXR_BLA_Antagonist_Followup_ratio: Tox21 Thyroid Hormone Receptor beta Retinoid X Receptor alpha (RXRa) Antagonism Beta-lactamase (BLA) Follow-Up Assay, Ratio (AID 2283972). A digest of the protocol: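 Compounds were tested in triplicate at 11 concentrations on RXRa-bla HEK293T cells for 16 h. Substrate cleavage ratio, normalized to DMSO, gave the endpoint.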

The nature of experiment [6]: TOX21_TR_RXR_BLA_Antagonist_Followup_viability: Viability Assessment in the Tox21 Thyroid Hormone Receptor beta Retinoid X Receptor alpha (RXRa) Antagonism Beta-lactamase (BLA) Follow-Up Assay (AID 2283979). A digest of the protocol:
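RXRa-bla HEK293T cells (2,500/well, phenol red-free DMEM, 2% charcoal-stripped FBS) were attached 5 h, then exposed to compounds at 11 concentrations in triplicate for 16 h at 37C. Viability measured by CellTiter-Glo ATP luminescence, bidirectional fitting versus DMSO.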

Sequence of Retinoic acid receptor RXR-alpha (Homo sapiens) (P19793 whole entry, looked up): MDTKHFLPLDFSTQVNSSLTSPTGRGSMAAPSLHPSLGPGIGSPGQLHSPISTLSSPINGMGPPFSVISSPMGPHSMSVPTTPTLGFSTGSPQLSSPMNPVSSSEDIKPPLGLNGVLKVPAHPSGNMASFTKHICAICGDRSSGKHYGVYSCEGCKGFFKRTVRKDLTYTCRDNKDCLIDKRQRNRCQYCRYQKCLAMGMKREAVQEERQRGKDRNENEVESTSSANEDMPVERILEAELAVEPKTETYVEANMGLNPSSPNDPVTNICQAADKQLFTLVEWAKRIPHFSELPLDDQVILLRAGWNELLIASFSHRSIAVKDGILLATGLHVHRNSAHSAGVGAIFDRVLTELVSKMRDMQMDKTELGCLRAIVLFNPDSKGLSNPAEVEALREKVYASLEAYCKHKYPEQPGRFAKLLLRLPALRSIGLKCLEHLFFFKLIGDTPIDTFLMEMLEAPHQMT
Sequence of THRA (gene 7067) (P10827 whole entry, looked up, the tested form may be a part): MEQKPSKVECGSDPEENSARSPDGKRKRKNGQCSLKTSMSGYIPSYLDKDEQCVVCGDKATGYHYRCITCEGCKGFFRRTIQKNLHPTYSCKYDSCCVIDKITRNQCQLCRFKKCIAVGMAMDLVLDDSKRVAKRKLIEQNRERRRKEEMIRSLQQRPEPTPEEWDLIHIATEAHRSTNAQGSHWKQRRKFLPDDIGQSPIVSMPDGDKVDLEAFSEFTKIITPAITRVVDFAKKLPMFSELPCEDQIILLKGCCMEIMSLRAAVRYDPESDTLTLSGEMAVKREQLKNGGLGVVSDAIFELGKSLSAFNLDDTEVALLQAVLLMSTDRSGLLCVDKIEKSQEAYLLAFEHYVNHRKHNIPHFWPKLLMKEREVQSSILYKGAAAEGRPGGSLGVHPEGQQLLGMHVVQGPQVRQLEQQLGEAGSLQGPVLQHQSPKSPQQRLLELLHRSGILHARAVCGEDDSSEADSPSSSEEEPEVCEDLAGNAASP
Sequence of THRB (gene 7068) (P10828 whole entry, looked up, the tested form may be a part): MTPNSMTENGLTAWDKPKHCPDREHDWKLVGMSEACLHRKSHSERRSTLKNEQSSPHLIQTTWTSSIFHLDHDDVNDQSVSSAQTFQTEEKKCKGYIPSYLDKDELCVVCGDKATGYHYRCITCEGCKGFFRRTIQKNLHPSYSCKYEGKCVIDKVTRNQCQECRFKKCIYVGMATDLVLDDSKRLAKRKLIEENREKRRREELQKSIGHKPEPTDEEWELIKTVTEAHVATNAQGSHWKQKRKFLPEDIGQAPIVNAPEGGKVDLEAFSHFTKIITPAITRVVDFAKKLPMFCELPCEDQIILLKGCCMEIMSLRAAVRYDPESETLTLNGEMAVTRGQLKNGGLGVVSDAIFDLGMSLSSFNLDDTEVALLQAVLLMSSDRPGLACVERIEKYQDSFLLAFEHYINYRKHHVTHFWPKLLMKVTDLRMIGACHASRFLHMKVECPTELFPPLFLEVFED

With `CC[C@H](C)C(=O)O[C@H]1CCC=C2C=C[C@H](C)[C@H](CC[C@@H]3C[C@@H](O)CC(=O)O3)[C@H]21`, the AC50 (usually the concentration at which the activity in the assay is half-maximal) in experiment [1] is 8.02 nM (active) and 2.39 nM (active).

With `CCOC(=O)COc1ccc(C)cc1`, in experiment [2], the call was inactive.

As for `CO[C@H](C(=O)[C@@H](O)[C@@H](C)O)C1Cc2cc3cc(O[C@H]4C[C@@H](O[C@H]5C[C@@H](O)[C@H](O)[C@@H](C)O5)[C@@H](O)[C@@H](C)O4)c(C)c(O)c3c(O)c2C(=O)[C@H]1O[C@H]1C[C@@H](O[C@H]2C[C@@H](O[C@H]3C[C@](C)(O)[C@H](O)[C@@H](C)O3)[C@H](O)[C@@H](C)O2)[C@H](O)[C@@H](C)O1` (stereo not given in full), the AC50 in experiment [3] was 745 nM (active); with THRB (gene 7068) it was 4010 nM (active); in experiment [5] it was 1360 nM (active); in experiment [6], 1350 nM (active). Further, the result (in the experiment with THRA (gene 7067); in experiment [4]) was inactive.

As to `Oc1ccc(OCc2ccccc2)cc1`, the result in experiment [4] and in experiment [6] was inactive.
